{"source": "the supplement of paper PMC6953052", "note": "Over roughly 1,700 compounds, “fraction of GFP-LC3-positive cells (≥5 vesicles/cell)” has its median near 0.43; the highest 2% begin near 0.81. The sample holds the highest values, similar compounds and a random draw of the others, so the mix is not that of the screen.", "data": [{"system": "CbCln3 Δex7/8/Δex7/8 GFP-LC3 cerebellar neuronal cells", "assay": "fraction of GFP-LC3-positive cells (≥5 vesicles/cell); higher = more autophagosome accumulation", "how_it_was_run": "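Wild-type or mutant CbCln3 cerebellar cells stably expressing GFP-LC3 (2 × 10^3/well, 384-well) received ~50 nL compound in DMSO by pin transfer, in duplicate, for 24 h at 33 °C. Hoechst 33342 and LysoTracker Red were added for the final 30 min before 3.2% PFA fixation and 10× imaging of three fields per well. CellProfiler counted GFP-LC3 vesicles per cell. The value is the fraction of cells with 5 or more vesicles, averaged over duplicates, with out-of-focus images excluded.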", "values": [{"smiles": "Clc1ccc(COC(Cn2ccnc2)c2ccc(Cl)cc2Cl)c(Cl)c1", "note": "(stereo not given) [Miconazole]", "fraction of GFP-LC3-positive cells": 0.337}, {"smiles": "CC1(C)S[C@@H]2[C@H](NC(=O)[C@H](N)c3ccccc3)C(=O)N2[C@H]1C(=O)OC1OC(=O)c2ccccc21.Cl", "note": "(stereo not given in full) [Talampicillin hydrochloride]", "fraction of GFP-LC3-positive cells": 0.422}, {"smiles": "CN/C(=N/CCSCc1nc[nH]c1C)NC#N", "note": "[Cimetidine]", "fraction of GFP-LC3-positive cells": 0.473}, {"smiles": "Cn1cnc([N+](=O)[O-])c1Sc1ncnc2[nH]cnc12", "note": "[Azathioprine]", "fraction of GFP-LC3-positive cells": 0.388}, {"smiles": "CCCCC/C=C\\C/C=C\\C/C=C\\C/C=C\\CCCC(=O)O[C@@H](CO)COCCCCCCCCCCCCCCCC", "fraction of GFP-LC3-positive cells": 0.311}, {"smiles": "CCCCC/C=C\\C/C=C\\C/C=C\\C/C=C\\CCCC(=O)O[C@@H](CO)COCCCCCCCCCCCCCCCC", "note": "[1-Hexadecyl-2-arachidonoyl-glycerol]", "fraction of GFP-LC3-positive cells": 0.517}, {"smiles": "CC(C)n1c(/C=C/[C@H](O)C[C@H](O)CC(=O)[O-])c(-c2ccc(F)cc2)c2ccccc21.[Na+]", "note": "[Fluvastatin sodium salt]", "fraction of GFP-LC3-positive cells": 0.123}, {"smiles": "CC(CNC1CCCCC1)OC(=O)c1ccccc1.Cl", "note": "(stereo not given) [Hexylcaine hydrochloride]", "fraction of GFP-LC3-positive cells": 0.411}, {"smiles": "O=C1NC(=O)C(c2ccccc2[N+](=O)[O-])=C1Nc1ccc(O)c(Cl)c1", "fraction of GFP-LC3-positive cells": 0.364}, {"smiles": "CN[C@@H]1C(O[C@H]2O[C@H](CO)[C@@H](N)[C@H](O)[C@H]2O)O[C@H]2C[C@@H](N)[C@@H](O[C@H]3[C@H](O)[C@@H](O)[C@H](N)C[C@@H]3N)OC2[C@@H]1O", "note": "(stereo not given in full) [Apramycin]", "fraction of GFP-LC3-positive cells": 0.274}, {"smiles": "CCCCCCCCCC(=O)N[C@@H](CCCN=C(N)N)C(=O)N[C@H](C(=O)N[C@@H](CCCCN)C(=O)N[C@@H](CCCN=C(N)N)C(=O)CCl)C(C)C", "fraction of GFP-LC3-positive cells": 0.536}, {"smiles": "CCCCC/C=C\\C/C=C\\CC1OC1C/C=C\\CCCC(=O)O", "note": "(stereo not given) [8,9-Epoxyeicosatrienoic acid]", "fraction of GFP-LC3-positive cells": 0.41}, {"smiles": "CCCCC/C=C\\C/C=C\\CC1OC1C/C=C\\CCCC(=O)O", "note": "(stereo not given)", "fraction of GFP-LC3-positive cells": 0.392}, {"smiles": "CCCCCC/C=C/CCCCCCCCC(=O)O", "note": "[10(Z)-Heptadecenoic acid]", "fraction of GFP-LC3-positive cells": 0.419}, {"smiles": "CCCC[C@@H](C=O)NC(=O)OC(C)(C)C", "fraction of GFP-LC3-positive cells": 0.447}, {"smiles": "COc1c2occc2c(OC)c2c(=O)cc(C)oc12", "note": "[Khellin]", "fraction of GFP-LC3-positive cells": 0.508}, {"smiles": "Cl.c1cnc(N2CCN(Cc3ccc4c(c3)OCO4)CC2)nc1", "note": "[Piribedil hydrochloride]", "fraction of GFP-LC3-positive cells": 0.496}, {"smiles": "Clc1ccc(COC(Cn2ccnc2)c2ccc(Cl)cc2Cl)cc1.O=[N+]([O-])O", "note": "(stereo not given) [Econazole nitrate]", "fraction of GFP-LC3-positive cells": 0.353}, {"smiles": "COC(=O)C1=C(C)NC(C)=C([N+](=O)[O-])C1c1ccccc1C(F)(F)F", "note": "(stereo not given)", "fraction of GFP-LC3-positive cells": 0.449}, {"smiles": "CC(=O)N(CC(C)C(=O)O)c1c(I)cc(I)c(N)c1I", "note": "(stereo not given) [Iocetamic acid]", "fraction of GFP-LC3-positive cells": 0.312}, {"smiles": "COc1cc(S(C)=O)ccc1-c1nc2ncccc2[nH]1", "note": "(stereo not given) [Sulmazole]", "fraction of GFP-LC3-positive cells": 0.364}, {"smiles": "CN(C)CCCN1c2ccccc2Sc2ccccc21.Cl", "note": "[Promazine hydrochloride]", "fraction of GFP-LC3-positive cells": 0.434}, {"smiles": "C#C[C@]1(O)CC[C@H]2[C@@H]3CCC4=C(CCC(=O)C4)[C@H]3CC[C@@]21C", "note": "[Norethynodrel]", "fraction of GFP-LC3-positive cells": 0.389}, {"smiles": "COc1ccc2cc([C@@H](C)C(=O)[O-])ccc2c1.[Na+]", "note": "[(R) -Naproxen sodium salt]", "fraction of GFP-LC3-positive cells": 0.478}, {"smiles": "Cl.NC(CO)C(=O)NNCc1ccc(O)c(O)c1O", "note": "(stereo not given) [Benserazide hydrochloride]", "fraction of GFP-LC3-positive cells": 0.411}, {"smiles": "CC(C)(C)c1cc(O)c(C(C)(C)C)cc1O", "note": "[2,5-ditertbutylhydroquinone]", "fraction of GFP-LC3-positive cells": 0.696}, {"smiles": "COc1cc2nc(N(C)CCCNC(=O)C3CCCO3)nc(N)c2cc1OC.Cl", "note": "(stereo not given) [Alfuzosin hydrochloride]", "fraction of GFP-LC3-positive cells": 0.474}, {"smiles": "CC(=O)N[C@@H](CC(C)C)C(=O)O", "note": "[N-Acetyl-L-leucine]", "fraction of GFP-LC3-positive cells": 0.38}, {"smiles": "COc1ccc2c(c1)c(CC(=O)OCC(=O)O)c(C)n2C(=O)c1ccc(Cl)cc1", "note": "[Acemetacin]", "fraction of GFP-LC3-positive cells": 0.361}, {"smiles": "CNc1ncnc2c1ncn2[C@@H]1O[C@H](CO)[C@@H](O)[C@H]1O", "note": "[N6-methyladenosine]", "fraction of GFP-LC3-positive cells": 0.417}, {"smiles": "COc1ccc(C[C@H](N)C(=O)N[C@H]2[C@@H](O)[C@H](n3cnc4c(N(C)C)ncnc43)O[C@@H]2CO)cc1.Cl.Cl", "note": "[Puromycin dihydrochloride]", "fraction of GFP-LC3-positive cells": 0.937}, {"smiles": "COc1ccc(CC(N)C(=O)N[C@H]2[C@@H](O)[C@H](n3cnc4c(N(C)C)ncnc43)O[C@@H]2CO)cc1", "note": "(stereo not given in full) [puromycin]", "fraction of GFP-LC3-positive cells": 0.782}, {"smiles": "CCN(CC)Cc1cc(Nc2ccnc3cc(Cl)ccc23)ccc1O.Cl.Cl.O.O", "note": "[Amodiaquin dihydrochloride dihydrate]", "fraction of GFP-LC3-positive cells": 0.513}, {"smiles": "CCN(CC)CCCC(C)Nc1c2ccc(Cl)cc2nc2ccc(OC)cc12.Cl.Cl.O.O", "note": "(stereo not given) [Quinacrine dihydrochloride dihydrate]", "fraction of GFP-LC3-positive cells": 0.866}, {"smiles": "CCN(CC)CCCC(C)Nc1ccnc2cc(Cl)ccc12.O=P(O)(O)O.O=P(O)(O)O", "note": "(stereo not given) [Chloroquine diphosphate]", "fraction of GFP-LC3-positive cells": 0.518}, {"smiles": "NC1CONC1=O", "note": "(stereo in doubt) [(S)-(-)-Cycloserine]", "fraction of GFP-LC3-positive cells": 0.414}, {"smiles": "CNC(C)CCC=C(C)C.CNC(C)CCC=C(C)C.O=C(O)C(O)C(O)C(O)C(O)C(=O)O", "note": "(stereo not given) [Isometheptene mucate]", "fraction of GFP-LC3-positive cells": 0.479}, {"smiles": "Cc1c(N(C)C)c(=O)n(-c2ccccc2)n1C", "note": "[Amidopyrine]", "fraction of GFP-LC3-positive cells": 0.504}, {"smiles": "COc1ccc2cc1Oc1ccc(cc1)C[C@H]1c3cc(c(OC)cc3CCN1C)Oc1c(OC)c(OC)cc3c1[C@H](C2)N(C)CC3", "fraction of GFP-LC3-positive cells": 0.746}, {"smiles": "COc1cc2c3cc1Oc1c(OC)c(OC)cc4c1[C@@H](Cc1ccc(OC(=O)c5ccc([N+](=O)[O-])cc5)c(c1)Oc1ccc(cc1)C[C@@H]3N(C)CC2)N(C)CC4", "note": "[E6 berbamine]", "fraction of GFP-LC3-positive cells": 0.834}, {"smiles": "COc1ccc2cc1Oc1ccc(cc1)C[C@H]1c3cc(c(OC)cc3CCN1C)Oc1c(OC)c(OC)cc3c1[C@H](C2)N(C)CC3", "note": "[Tetrandrine]", "fraction of GFP-LC3-positive cells": 0.679}, {"smiles": "CNCCc1ccccn1.CS(=O)(=O)O.CS(=O)(=O)O", "note": "[Betahistine mesylate]", "fraction of GFP-LC3-positive cells": 0.488}, {"smiles": "c1ccc(CN(CCN(Cc2ccccn2)Cc2ccccn2)Cc2ccccn2)nc1", "fraction of GFP-LC3-positive cells": 0.952}, {"smiles": "CN(C)CCN(Cc1ccc(Cl)cc1)c1ccccn1.Cl", "note": "[Chloropyramine hydrochloride]", "fraction of GFP-LC3-positive cells": 0.566}, {"smiles": "CCc1cccc2c3c([nH]c12)C(CC)(CC(=O)O)OCC3", "note": "(stereo not given) [Etodolac]", "fraction of GFP-LC3-positive cells": 0.495}]}]}
